# From PubChem BioAssay (EPA / NIEHS)
# Values joined by “and” are separate entries in the source; they are usually repeats but may differ in a detail not shown here. Equal values may be shown once. Active and inactive are the calls of the source. The calls were made as follows: active = hit-call score of the fitted dose curve at least 0.9, where 1 is the maximum; inactive = score below 0.9.
# Test: CCTE_Shafer_MEA_acute_per_network_burst_spike_number_mean: CCTE's Neural Acute Assay for Average Number of Spikes in a Network Burst, Shafer Lab (AID 2284019)
# Description: CCTE_Shafer_MEA_acute assay is conducted using Axion Biosystems 48 well microelectrode array (MEA) plates and Maestro recording system. Each well of the MEA plate contains a grid of 16 microelectrodes embedded in the culture surface. Electrically active cells, such as neurons, can be cultured over the electrodes, and electrical activity in these cells can be recorded extracellularly. The spontaneous firing of neurons is captured from each electrode on a microsecond timescale providing both temporally and spatially precise data. […] The CCTE_Shafer_MEA_acute assay uses primary cultures of rat cortical neurons. As these cultures mature over time, neural networks develop functional activity and form cohesive networks in which electrical activity can be highly coordinated. Baseline 40-minute recordings are made on days post-plating 13 or 15, followed by a secondary 40-minute recording after chemical exposure.CCTE_Shafer_MEA_acute_per_network_burst_spike_number_mean is a component of the CCTE_Shafer_MEA_acute assay. It measures the average number of spikes (action potential firings) in a network burst (temporally-clustered group of spikes across multiple electrodes) as the total number of spikes in a network burst divided by the number of network bursts during a recording in a microelectrode array (MEA) using Axion Biosystems Maestro 768 channel amplifier with the AxIS adaptive spike detector. The recordings before and after chemical treatment are used to calculate a percent change in the mean number of spikes in a network burst in each well.Data from the assay component CCTE_Shafer_MEA_acute_per_network_burst_spike_number_mean was analyzed into 1 assay endpoint. This assay endpoint, CCTE_Shafer_MEA_acute_per_network_burst_spike_number_mean, was analyzed in the negative analysis fitting direction relative to DMSO as the negative control and baseline of activity. Using a type of functional reporter, gain or loss-of-signal activity can be used to understand electrical activity.
# Spontaneous activity in the cortical cultures was recorded using an Axion Biosystems Maestro 768 channel amplifier and Axion Integrated Studios (AxIS) v1.8 (or later) software. The amplifier recorded from all channels simultaneously (gain = 1200 x; sampling rate = 12.5 kHz/channel): raw signals were filtered with a Butterworth band-pass filter (300-5000 Hz), which filters out slower local field potentials leaving only fast potentials, i.e., "spikes", arising from extracellular currents associated with action potentials (Pine 2006; Wheeler and Nam 2011). On-line spike detection of filtered signals was conducted with the AxIS adaptive spike detector, using a threshold of 8x the root mean squared (rms) noise on each channel. Any electrodes with rms noise levels greater than 5 uV were grounded (e.g., no data were recorded). Once grounded, an electrode was grounded for the duration of the experiment. All recordings were conducted at 37 C. Wells were deemed usable if on the day of the exposure >/= 10 electrodes were active (defined as >/= 5 spikes/min). On DIV 13 or 15, a minimum of three wells from one cortical culture preparation were treated with each compound (0.03-40 uM). Prior to recording baseline activity, each mwMEA plate was placed in the Maestro at 37 C and allowed to sit for 20 min while firing rates stabilized. Baseline activity (40 min) was recorded before the addition of each compound. An additional 40 min of spontaneous activity was recorded in the presence of each compound. Changes in network parameters relative to baseline were assessed following compound treatment.
Structure (SMILES),AC50,outcome
CC(C)(C)c1ccc(CSc2cnn(C(C)(C)C)c(=O)c2Cl)cc1,1.64 µM (active),–
CON(C)C(=O)Nc1ccc(Cl)c(Cl)c1,–,inactive
CCCN(CCC)c1c([N+](=O)[O-])cc(S(N)(=O)=O)cc1[N+](=O)[O-],–,inactive
N#CC(CCc1ccc(Cl)cc1)(Cn1cncn1)c1ccccc1 (stereo not drawn),–,inactive
Cc1c(F)c(F)c(COC(=O)C2C(/C=C(\Cl)C(F)(F)F)C2(C)C)c(F)c1F (stereo not drawn),0.0326 µM (active),–
OC(c1ccc(Cl)cc1)(c1cncnc1)c1ccccc1Cl (stereo not drawn),1.62 µM (active),–
COC(=O)C(C)Oc1ccc(Oc2ccc(Cl)cc2Cl)cc1 (stereo not drawn),–,inactive
CS/C(C)=N/OC(=O)N(C)SN(C)C(=O)O/N=C(\C)SC,20 µM (active),–
N#Cc1nn(-c2c(Cl)cc(C(F)(F)F)cc2Cl)c(N)c1S(=O)C(F)(F)F (stereo not drawn),1.59 µM (active) and 666 nM (active),–
CCCCNC(=O)OCC#CI,–,inactive
Fc1ccc(Oc2ccnc3cc(Cl)cc(Cl)c23)cc1,–,inactive
COP(N)(=O)SC (stereo not drawn),–,inactive
C#CCOS(=O)OC1CCCCC1Oc1ccc(C(C)(C)C)cc1 (stereo not drawn),–,inactive
COC(=O)N(OC)c1ccccc1COc1ccn(-c2ccc(Cl)cc2)n1,–,inactive
CCOP(=S)(OCC)SCn1c(=O)oc2cc(Cl)ccc21,–,inactive
CO/C=C(/C(=O)OC)c1ccccc1Oc1cc(Oc2ccccc2C#N)ncn1,–,inactive
CCCC1COC(Cn2cncn2)(c2ccc(Cl)cc2Cl)O1 (stereo not drawn),9.03 µM (active),–
CC(Oc1ccc(Cl)cc1Cl)C(=O)O (stereo not drawn),–,inactive
O=C(O)c1nc(Cl)ccc1Cl,–,inactive
C=CCC1=C(C)C(OC(=O)C2C(C=C(C)C)C2(C)C)CC1=O (stereo not drawn),–,inactive
COP(=S)(OC)Oc1nc(Cl)c(Cl)cc1Cl,–,inactive
C=CCC1=C(C)[C@@H](OC(=O)[C@@H]2[C@@H](C=C(C)C)C2(C)C)CC1=O,–,inactive
COc1ccc(C(c2ccc(OC)cc2)C(Cl)(Cl)Cl)cc1,–,inactive
CC1COC(Cn2cncn2)(c2ccc(Oc3ccc(Cl)cc3)cc2Cl)O1 (stereo not drawn),–,inactive
Cc1ccc(-c2c(Cl)nc(C#N)n2S(=O)(=O)N(C)C)cc1,–,inactive
CCNc1nc(Cl)nc(NC(C)C)n1,–,inactive
CC(C)Oc1cc(-n2nc(C(C)(C)C)oc2=O)c(Cl)cc1Cl,–,inactive
CNC(=O)ON=CC(C)(C)SC,–,inactive
